Measured values taken from PubChem BioAssay AID1159580 (chemical genetic matrix, 2015).
Screen size: about 5,500 compounds; about 2,000 (36%) were called active. Not shown: some 18% with an inconclusive outcome. Rule as the data show it: active = normalized growth mostly below about 0.91 (no sharp cut-off); inconclusive = no clear call, values can overlap the other calls; inactive = mostly above about 0.92. Some of the results follow.

Assay: chemical genetic growth profiling, strain panel (AID 1159580);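 also: tested at 20 µM; growth read once vehicle control cultures reached saturation at 30 °C; 1 = growth at the plate median or of vehicle wells; lower values mean less growth of the strain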
Conditions: growth OD

Measured: normalized growth

C[C@@H]1C(=O)OC2[C@H](O)C34[C@@H]5OC(=O)[C@@]3(O[C@@H]3OC(=O)[C@H](O)[C@@]34[C@H](C(C)(C)C)[C@H]5O)[C@]21O (some centres undefined)
inactive: S. cerevisiae deletion strains, locus YJR066W, strain TOR1, hits give low values 0.958 | S. cerevisiae deletion strains, locus YKL009W, strain mrt4, hits give low values 1.02 | S. cerevisiae deletion strains, locus YKL068W, hits give low values 1 | S. cerevisiae deletion strains, locus YKL085W, strain MDH1 (second series), hits give low values 1.01 | S. cerevisiae deletion strains, locus YKL085W, strain MDH1, hits give low values 1.01 | S. cerevisiae deletion strains, locus YKL160W, strain elf1, hits give low values 0.981 | S. cerevisiae deletion strains, locus YKL190W, strain CNB1, hits give low values 0.993 | S. cerevisiae deletion strains, locus YKR001C, strain vps1, hits give low values 1.02 | S. cerevisiae deletion strains, locus YKR026C, strain gcn3, hits give low values 0.977 | S. cerevisiae deletion strains, locus YKR091W, strain srl3, hits give low values 0.955 | S. cerevisiae deletion strains, locus YLL001W, strain dnm1, hits give low values 0.987 | S. cerevisiae deletion strains, locus YLL026W, hits give low values 0.984 | S. cerevisiae deletion strains, locus YLL041C, strain sdh2, hits give low values 0.971 | S. cerevisiae deletion strains, locus YLR027C, strain aat2, hits give low values 0.973 | S. cerevisiae deletion strains, locus YLR039C, strain RIC1, hits give low values 1 | S. cerevisiae deletion strains, locus YLR058C, strain SHM2, hits give low values 1 | S. cerevisiae deletion strains, locus YLR102C, strain apc9, hits give low values 1.01 | S. cerevisiae deletion strains, locus YLR113W, strain HOG1, hits give low values 0.997 | S. cerevisiae deletion strains, locus YLR221C, strain rsa3, hits give low values 0.978 | S. cerevisiae deletion strains, locus YLR258W, strain gsy2, hits give low values 0.978 | S. cerevisiae deletion strains, locus YLR262C, strain YPT6 (second series), hits give low values 0.964 | S. cerevisiae deletion strains, locus YLR262C, strain YPT6, hits give low values 1.01 | S. cerevisiae deletion strains, locus YLR268W, strain sec22, hits give low values 1.02 | S. cerevisiae deletion strains, locus YLR320W, strain mms22, hits give low values 0.98 | S. cerevisiae deletion strains, locus YLR330W, strain CHS5, hits give low values 1.01 | S. cerevisiae deletion strains, locus YLR342W, strain FKS1 (second series), hits give low values 1.01 | S. cerevisiae deletion strains, locus YLR342W, strain FKS1, hits give low values 0.982 | S. cerevisiae deletion strains, locus YLR357W, strain rsc2, hits give low values 0.932 | S. cerevisiae deletion strains, locus YLR370C, strain arc18, hits give low values 0.97 | S. cerevisiae deletion strains, locus YLR371W, strain rom2, hits give low values 1.02 | S. cerevisiae deletion strains, locus YLR384C, strain iki3, hits give low values 0.981 | S. cerevisiae deletion strains, locus YLR418C, strain cdc73, hits give low values 1.02 | S. cerevisiae deletion strains, locus YML016C, strain PPZ1, hits give low values 1.01 | S. cerevisiae deletion strains, locus YML032C, strain rad52, hits give low values 1 | S. cerevisiae deletion strains, locus YML120C, strain ndi1, hits give low values 0.975 | S. cerevisiae deletion strains, locus YML124C, strain tub3, hits give low values 1.02 | S. cerevisiae deletion strains, locus YMR058W, strain fet3, hits give low values 0.966 | S. cerevisiae deletion strains, locus YMR078C, strain ctf18, hits give low values 1.02 | S. cerevisiae deletion strains, locus YMR125W, strain sto1, hits give low values 0.941 | S. cerevisiae deletion strains, locus YMR129W, hits give low values 0.959 | S. cerevisiae deletion strains, locus YMR205C, strain PFK2, hits give low values 0.984 | S. cerevisiae deletion strains, locus YMR223W, strain ubp8, hits give low values 1.03 | S. cerevisiae deletion strains, locus YMR231W, strain pep5, hits give low values 0.984 | S. cerevisiae deletion strains, locus YMR263W, strain SAP30, hits give low values 1 | S. cerevisiae deletion strains, locus YMR307W, strain GAS1, hits give low values 0.979 | S. cerevisiae deletion strains, locus YNL067W, strain RPL9B, hits give low values 0.995 | S. cerevisiae deletion strains, locus YNL071W, strain lat1, hits give low values 0.974 | S. cerevisiae deletion strains, locus YNL183C, strain NPR1, hits give low values 0.973 | S. cerevisiae deletion strains, locus YNL209W, strain ssb2, hits give low values 0.971 | S. cerevisiae deletion strains, locus YNL233W, strain BNI4, hits give low values 1 | S. cerevisiae deletion strains, locus YNL248C, strain rpa49, hits give low values 0.961 | S. cerevisiae deletion strains, locus YNL250W, strain rad50, hits give low values 1.02 | S. cerevisiae deletion strains, locus YNL271C, strain bni1, hits give low values 1.01 | S. cerevisiae deletion strains, locus YNL298W, strain CLA4, hits give low values 1.02 | S. cerevisiae deletion strains, locus YNL307C, strain MCK1, hits give low values 1.03 | S. cerevisiae deletion strains, locus YNL322C, strain KRE1 (second series), hits give low values 0.963 | S. cerevisiae deletion strains, locus YNL322C, strain KRE1, hits give low values 1 | S. cerevisiae deletion strains, locus YNR049C, strain mso1, hits give low values 0.95 | S. cerevisiae deletion strains, locus YNR052C, strain pop2, hits give low values 1.01 | S. cerevisiae deletion strains, locus YOL012C, strain htz1 1.18 | S. cerevisiae deletion strains, locus YOL147C, strain pex11, hits give low values 1.02 | S. cerevisiae deletion strains, locus YOR001W, strain rrp6, hits give low values 0.972 | S. cerevisiae deletion strains, locus YOR061W, strain CKA2, hits give low values 1 | S. cerevisiae deletion strains, locus YOR069W, strain VPS5, hits give low values 0.997 | S. cerevisiae deletion strains, locus YOR070C, strain gyp1, hits give low values 0.988 | S. cerevisiae deletion strains, locus YOR080W, strain dia2, hits give low values 0.951 | S. cerevisiae deletion strains, locus YOR083W, strain WHI5, hits give low values 0.988 | S. cerevisiae deletion strains, locus YOR106W, strain vam3, hits give low values 0.978 | S. cerevisiae deletion strains, locus YOR136W, strain idh2, hits give low values 1.01 | S. cerevisiae deletion strains, locus YOR144C, strain elg1, hits give low values 1.01 | S. cerevisiae deletion strains, locus YOR184W, strain ser1, hits give low values 1.03 | S. cerevisiae deletion strains, locus YOR231W, strain MKK1, hits give low values 1.02 | S. cerevisiae deletion strains, locus YOR265W, strain rbl2, hits give low values 0.977 | S. cerevisiae deletion strains, locus YOR270C, strain vph1, hits give low values 0.935 | S. cerevisiae deletion strains, locus YOR290C, strain snf2, hits give low values 0.953 | S. cerevisiae deletion strains, locus YOR316C, strain cot1, hits give low values 1.02 | S. cerevisiae deletion strains, locus YPL051W, strain arl3, hits give low values 0.985 | S. cerevisiae deletion strains, locus YPL055C, strain LGE1, hits give low values 0.998 | S. cerevisiae deletion strains, locus YPL078C, strain atp4, hits give low values 0.984 | S. cerevisiae deletion strains, locus YPL106C, strain sse1, hits give low values 0.944 | S. cerevisiae deletion strains, locus YPL240C, strain hsp82, hits give low values 0.979 | S. cerevisiae deletion strains, locus YPL241C, strain CIN2, hits give low values 0.99 | S. cerevisiae deletion strains, locus YPL256C, strain CLN2, hits give low values 1.06 | S. cerevisiae deletion strains, locus YPR119W, strain clb2, hits give low values 1.01 | S. cerevisiae deletion strains, locus YPR141C, strain kar3, hits give low values 1.01 | S. cerevisiae deletion strains, locus YPR163C, strain tif3, hits give low values 1.02 | S. cerevisiae deletion strains, locus YPR167C, strain met16, hits give low values 1.02 | S. cerevisiae deletion strains, strain wtn01, hits give low values 1.04 | S. cerevisiae strains, strain wild type, hits give low values 0.983
